Experimental data published in PubChem BioAssay.
Active and inactive are the calls of the source. Unless noted, how the calls were made is not given here.

Tests used:
[1] = anti-His antibody binders, primary screen, artefact control for SMM control protein annotation, biochemical, small-molecule microarray, 635 nm fluorescence (AID 1128); conditions: anti-His Alexa647 antibody binding, higher = more signal;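 further: score merges feature fluorescence with signal-to-noise for each printed compound spot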
[2] = tested on: Human papillomavirus type 1a E7 protein (residues 1-88); assay: HPV1a E7 small-molecule binders, primary screen, biochemical, small-molecule microarray, residues 1-88, 635 nm (AID 1129); conditions: small-molecule microarray binding, fluorescence 635 nm; higher = more signal
[3] = molecular target: Focal adhesion kinase 1 (Homo sapiens) (UniProt Q05397); assay: small-molecule microarray binders of FAK, primary screen, biochemical, 635/667 nm fluorescence, BSA, DTT (AID 1130); conditions: PTK2 binding, 635 nm fluorescence, higher = more signal;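 further: composite of spot emission at 667 nm and signal to noise over triplicate slides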
[4] = tested on: Fibrinogen (Alexa647-labelled); assay: fibrinogen binders on compound microarrays, profiling panel, artefact control for SMM control-protein annotation, biochemical, small-molecule microarray, 635/667 nm fluorescence (AID 1131); conditions: fibrinogen-A647 binding fluorescence, higher = more signal;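 further: z-score merges 667 nm fluorescence with per-spot signal-to-noise over triplicate slides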
[5] = molecular target: Follistatin (Homo sapiens) (UniProt P19883); assay: follistatin binders on small-molecule microarrays, primary screen, biochemical, small-molecule microarray, 635/667 nm fluorescence (AID 1132); conditions: FST binding, 635 nm fluorescence, higher = more signal
[6] = molecular target: Fibroblast growth factor 2 (Homo sapiens) (UniProt P09038); assay: FGF2 binders on small-molecule microarrays, primary screen, biochemical, small-molecule microarray, 635/667 nm fluorescence (AID 1133); conditions: small-molecule microarray binding, FGF2, fluorescence 635/667; higher = more signal
[7] = mitochondrial membrane potential change in A549 cells, profiling panel, cell-based, JC-1 fluorescence, basal, 24 h, 100 nL (AID 1138); conditions: higher = more signal;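 further: A549 lung adenocarcinoma cells under basal conditions with no added stimulus; test concentration not given here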
Lefty1 = Lefty1 binders on small-molecule microarrays, primary screen, biochemical, small-molecule microarray, 635/667 nm fluorescence (AID 1139); conditions: small-molecule microarray binding, fluorescence 635/667; higher = more signal
[8] = tested on: wheat germ agglutinin (Triticum aestivum), Alexa647-labelled; assay: wheat germ agglutinin binders on compound microarrays, profiling panel, artefact control for SMM control-protein annotation, biochemical, small-molecule microarray, 635/667 nm fluorescence (AID 1140); conditions: WGA-A647 binding, 635 nm fluorescence, higher = more signal;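 further: score merges 667 nm feature emission with signal to noise over triplicate slides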
[9] = molecular target: Luciferin 4-monooxygenase (Photinus pyralis) (UniProt P08659); assay: firefly luciferase enzyme inhibitors, primary screen, biochemical, luminescence, purified enzyme, 2006 set (AID 1141); conditions: SteadyGlo luminescence, 30 min, higher = more signal, called active from +8 up or from −8 down;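 further: cell-free assay with purified firefly luciferase at 100 ng per well in PBS; test concentration not given here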
[10] = tested on: Wnt5a (protein binding on small-molecule microarray); assay: Wnt5a binders on small-molecule microarray, primary screen, biophysical, 635/667 nm fluorescence (AID 1142); conditions: 635 nm fluorescence, higher = more signal;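 further: fluorescence read at 667 nm with signal to noise per printed feature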
[11] = cell viability in Huh7 cells, primary screen, cytotoxicity control for HCV replication inhibitor project, CellTiter-Glo luminescence, basal, 48 h (AID 1143); conditions: Huh7 HCV replicon, higher = more signal, called active from +8 up or from −8 down;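 further: Huh7 hepatoma cells carrying a hepatitis C replication reporter with no stimulus; test concentration not given here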
[12] = P. aeruginosa biofilm formation inhibitors, primary screen, PAO1 strain, BacTiter-Glo luminescence, LB-PBS (AID 1144); conditions: 12 h, higher = more signal
[13] = CREB reporter modulators without forskolin, primary screen, cell-based, PC12, CRE-LacZ reporter, unstimulated (AID 1145); conditions: no forskolin, luminescence, 4.5 h, higher = more signal, called active from +8 up or from −8 down
[14] = CREB reporter modulators under forskolin, primary screen, cell-based, PC12, CRE-LacZ reporter, forskolin-stimulated (AID 1146); conditions: luminescence, 4.5 h, higher = more signal, called active from +8 up or from −8 down;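 further: PC12 cells with 6xCRE LacZ reporter stimulated by forskolin 10 µM; beta-galactosidase reporter signal reflecting CREB driven transcription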
[15] = molecular target: Streptavidin (Streptomyces avidinii) (UniProt P22629); assay: streptavidin binders on small-molecule microarray, primary screen, artefact control for SMM compound annotation, biophysical, 635/667 nm fluorescence (AID 1147); conditions: streptavidin binding, higher = more signal;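 further: signal reflects streptavidin binding to arrayed compounds as a control protein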
[16] = small-molecule binders of probe aInhba, primary screen, biochemical, small-molecule microarray, 635/667 nm fluorescence (AID 1148); conditions: higher = more signal;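 further: score merges 667nm spot fluorescence with signal-to-noise for antibody binding to printed compounds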
Torsin-1A (Homo sapiens) [17] = molecular target: Torsin-1A (Homo sapiens) (UniProt O14656); assay: torsin A binders from cell lysate, primary screen, small-molecule microarray, wild-type, 635/667 nm (AID 1149); conditions: COS7 hTOR1A-WT lysate, 635 nm fluorescence, higher = more signal
Torsin-1A (Homo sapiens) [18] = molecular target: Torsin-1A (Homo sapiens) (UniProt O14656); assay: small-molecule binders of mutant TOR1A in lysate, primary screen, cell lysate, small-molecule microarray, COS7 lysate, 635/667 nm fluorescence (AID 1150); conditions: COS7 hTOR1A mutant lysate, 635 nm fluorescence, higher = more signal;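 further: score pools 667 nm emission and signal to noise measuring lysate protein binding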
[19] = tested on: Sonic hedgehog protein (Shh); assay: small-molecule binders of Shh protein, primary screen, biochemical, small-molecule microarray, 635/667 nm fluorescence (AID 1151); conditions: small-molecule microarray binding, 635 nm fluorescence; higher = more signal;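 further: Shh protein binding to compounds spotted on small-molecule microarray slides; score combines spot fluorescence intensity with signal-to-noise across triplicate slides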

Sequence of Fibroblast growth factor 2 (Homo sapiens) (P09038 whole entry, looked up): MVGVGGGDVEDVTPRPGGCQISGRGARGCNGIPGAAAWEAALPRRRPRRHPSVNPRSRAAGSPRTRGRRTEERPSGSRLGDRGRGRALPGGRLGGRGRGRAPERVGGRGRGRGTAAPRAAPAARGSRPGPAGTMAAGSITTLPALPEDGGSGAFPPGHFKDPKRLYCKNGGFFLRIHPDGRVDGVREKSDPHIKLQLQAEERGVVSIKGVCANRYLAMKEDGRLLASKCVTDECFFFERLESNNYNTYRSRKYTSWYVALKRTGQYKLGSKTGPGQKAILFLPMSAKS
Sequence of Streptavidin (Streptomyces avidinii) (P22629 whole entry, looked up): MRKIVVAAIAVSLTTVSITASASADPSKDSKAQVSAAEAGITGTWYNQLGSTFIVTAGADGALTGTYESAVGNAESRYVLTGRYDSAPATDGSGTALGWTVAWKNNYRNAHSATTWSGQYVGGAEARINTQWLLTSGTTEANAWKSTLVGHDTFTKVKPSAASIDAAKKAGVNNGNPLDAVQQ
Sequence of Luciferin 4-monooxygenase (Photinus pyralis) (P08659 whole entry, looked up): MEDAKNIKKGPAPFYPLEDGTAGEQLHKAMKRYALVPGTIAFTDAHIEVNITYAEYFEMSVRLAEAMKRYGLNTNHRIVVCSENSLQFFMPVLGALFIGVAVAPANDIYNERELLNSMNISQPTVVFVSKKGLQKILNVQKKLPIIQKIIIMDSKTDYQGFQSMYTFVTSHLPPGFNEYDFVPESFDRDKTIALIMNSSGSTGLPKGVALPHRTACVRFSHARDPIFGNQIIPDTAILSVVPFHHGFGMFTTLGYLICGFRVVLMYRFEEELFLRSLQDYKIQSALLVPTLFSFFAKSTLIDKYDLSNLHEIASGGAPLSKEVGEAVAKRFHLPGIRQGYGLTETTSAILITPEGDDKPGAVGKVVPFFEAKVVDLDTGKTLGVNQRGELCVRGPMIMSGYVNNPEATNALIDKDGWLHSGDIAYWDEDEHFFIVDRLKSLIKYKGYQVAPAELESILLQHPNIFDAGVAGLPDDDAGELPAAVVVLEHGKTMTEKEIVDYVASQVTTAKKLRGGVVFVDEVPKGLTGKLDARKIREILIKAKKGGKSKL
Sequence of Torsin-1A (Homo sapiens) (O14656 whole entry, looked up): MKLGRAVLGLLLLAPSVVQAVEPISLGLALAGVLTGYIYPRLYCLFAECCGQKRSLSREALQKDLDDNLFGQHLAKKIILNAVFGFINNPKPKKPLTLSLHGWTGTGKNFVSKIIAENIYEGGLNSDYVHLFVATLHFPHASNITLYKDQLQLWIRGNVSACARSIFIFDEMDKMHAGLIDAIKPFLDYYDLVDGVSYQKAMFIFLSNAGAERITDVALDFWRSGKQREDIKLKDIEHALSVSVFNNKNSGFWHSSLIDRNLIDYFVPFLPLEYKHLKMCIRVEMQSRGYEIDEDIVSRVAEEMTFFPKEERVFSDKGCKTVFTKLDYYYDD
Sequence of Focal adhesion kinase 1 (Homo sapiens) (Q05397 whole entry, looked up): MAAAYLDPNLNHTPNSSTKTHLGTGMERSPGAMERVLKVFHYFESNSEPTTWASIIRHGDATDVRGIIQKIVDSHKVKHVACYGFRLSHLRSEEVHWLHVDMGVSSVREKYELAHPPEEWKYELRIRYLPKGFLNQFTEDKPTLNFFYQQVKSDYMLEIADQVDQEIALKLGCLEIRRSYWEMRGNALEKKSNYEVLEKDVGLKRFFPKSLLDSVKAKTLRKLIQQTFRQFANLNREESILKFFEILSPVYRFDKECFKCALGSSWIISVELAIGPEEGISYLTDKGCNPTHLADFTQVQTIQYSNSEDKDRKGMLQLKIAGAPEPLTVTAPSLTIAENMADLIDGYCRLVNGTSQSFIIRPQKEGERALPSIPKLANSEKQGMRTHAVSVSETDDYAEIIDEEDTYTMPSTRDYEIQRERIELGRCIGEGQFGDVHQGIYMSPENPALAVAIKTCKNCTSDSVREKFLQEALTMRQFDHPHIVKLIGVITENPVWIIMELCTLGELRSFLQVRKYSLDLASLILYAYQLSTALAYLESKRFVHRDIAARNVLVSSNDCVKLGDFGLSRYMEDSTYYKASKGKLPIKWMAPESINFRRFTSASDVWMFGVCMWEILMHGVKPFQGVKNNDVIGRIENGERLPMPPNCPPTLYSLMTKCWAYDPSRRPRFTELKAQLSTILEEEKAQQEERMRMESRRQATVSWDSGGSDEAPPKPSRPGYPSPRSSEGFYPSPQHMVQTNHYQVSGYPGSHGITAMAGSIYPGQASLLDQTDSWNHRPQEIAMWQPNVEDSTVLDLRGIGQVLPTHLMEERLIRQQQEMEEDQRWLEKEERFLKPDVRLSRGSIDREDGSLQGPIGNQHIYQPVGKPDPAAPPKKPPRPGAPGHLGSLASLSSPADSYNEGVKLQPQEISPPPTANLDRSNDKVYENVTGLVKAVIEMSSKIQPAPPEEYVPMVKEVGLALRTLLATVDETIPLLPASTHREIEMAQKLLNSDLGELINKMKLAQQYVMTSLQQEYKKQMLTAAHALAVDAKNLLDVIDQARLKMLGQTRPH
Sequence of Follistatin (Homo sapiens) (P19883 whole entry, looked up): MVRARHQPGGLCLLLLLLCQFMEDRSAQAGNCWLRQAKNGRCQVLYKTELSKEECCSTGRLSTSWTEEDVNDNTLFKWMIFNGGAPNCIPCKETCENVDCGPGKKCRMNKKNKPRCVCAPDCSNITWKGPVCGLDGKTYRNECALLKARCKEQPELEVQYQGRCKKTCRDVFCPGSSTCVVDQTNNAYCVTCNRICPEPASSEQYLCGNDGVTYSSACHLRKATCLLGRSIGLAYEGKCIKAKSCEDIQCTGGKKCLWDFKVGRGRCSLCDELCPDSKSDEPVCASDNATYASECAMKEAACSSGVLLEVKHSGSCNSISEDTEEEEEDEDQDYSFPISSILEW

Compound	composite z-score [1]	composite z-score [2]	composite z-score [3]	composite z-score [4]	composite z-score [5]	composite z-score [6]	z-score [7]	composite z-score (Lefty1)	composite z-score [8]	z-score [9]	composite z-score [10]	z-score [11]	z-score [12]	z-score [13]	z-score [14]	composite z-score [15]	composite z-score [16]	composite z-score (Torsin-1A (Homo sapiens) [17])	composite z-score (Torsin-1A (Homo sapiens) [18])	composite z-score [19]
C=CCOC(=O)[C@H]1[C@@H]2C(=O)O[C@@H](c3ccccc3)[C@@H](c3ccccc3)N2[C@@H](c2ccc(OCCOC(=O)[C@H]3C[C@H]4C(=O)N[C@@H](CCCC[N+](C)(C)C)C(=O)N4[C@H]3c3cccc(OCCO)c3)cc2)[C@]12C(=O)Nc1ccc(I)cc12	1.21	0.915	0.293	0.82	1.34	1.7	-1.45	0.761	0.19	-0.678 (inactive)	0.419	-0.587 (inactive)	-1.08 (inactive)	0.415 (inactive)	-0.0044 (inactive)	-0.0117	-0.13	0.485	0.29	1.03
Cc1c(NC(=O)/C(C#N)=C/C=C/c2ccc(N(C)C)cc2)c(=O)n(-c2ccccc2)n1C	1.61	1.18	0.0505	0.449	0.763	0.492	1.43	0.517	1.04	-3.99 (inactive)	0.48	-0.853 (inactive)	2.09 (inactive)	0.595 (inactive)	-1.4 (inactive)	0.96	0.264	0.314	0.288	0.259
C[C@@H](OCc1ccccc1)C1NC(=O)[C@@]23C(=O)N[C@@H](Cc4ccccc4)C2[C@H](C)[C@@]2(C)O[C@H]2C3/C=C/C/C=C\CNC(=O)CNC1=O (stereo not given in full)	0.413	-0.668	0.193	-2.57	-0.237	-0.113	-0.777	-0.339	-1.08	0.196 (inactive)	-0.556	-2.16 (inactive)	-0.295 (inactive)	-0.962 (inactive)	-0.88 (inactive)	-0.918	-0.105	0.333	-0.104	1.24
COCCOC(=O)N1C(=O)[C@@]2(c3ccccc31)[C@H](c1ccc(OCCO)cc1)N1[C@H](c3ccccc3)[C@H](c3ccccc3)OC(=O)[C@H]1[C@@H]2C(=O)Nc1nc2ccccc2s1	1.6	1.2	0.72	0.942	1.24	1.05	-2.22	0.518	0.433	-2.98 (inactive)	0.528	-1.49 (inactive)	-0.58 (inactive)	0.505 (inactive)	11.9 (active)	0.962	0.239	0.73	0.558	1.1
COC(=O)[C@@]1(Cc2ccccc2)[C@H]2c3cc(C(=O)N4CCCC4)n(Cc4cc(F)cc5c4OCOC5)c3C[C@H]2CN1C(=O)c1ccccc1	0.69	1.24	0.366	0.963	-0.0178	-0.575	0.487	-0.359	0.711	0.827 (inactive)	0.503	0.147 (inactive)	-0.511 (inactive)	-0.185 (inactive)	0.444 (inactive)	0.503	0.0982	-0.0566	1.26	-0.457
CN(C)CCCN1C(=O)[C@@]2(c3ccc([N+](=O)[O-])cc3)CC(=O)N(CC34CC5CC(CC(C5)C3)C4)[C@@H]2c2ccc(CO)cc21	1.98	-0.0813	-0.117	0.926	0.203	-0.112	1.72	0.13	0.354	-0.701 (inactive)	-0.199	0.278 (inactive)	0.878 (inactive)	-0.0259 (inactive)	-0.598 (inactive)	-0.472	-0.0963	-0.524	-0.17	0.0109
O=C(N1CCCCC1)[C@@]1(Cc2ccccc2)COC(c2ccc(OCCCO)cc2)=N1	1.85	1.2	0.195	0.96	0.475	1.3	1.22	-0.211	1.12	-0.117 (inactive)	1.03	-2.49 (inactive)	0.496 (inactive)	-0.128 (inactive)	-0.628 (inactive)	0.85	0.322	0.442	0.67	0.934
CC(C)C(O)C1C=CC2C(=O)N(C)C(=O)C2N1Nc1ccccc1 (stereo not given)	0.932	1.14	0.746	0.78	0.828	0.0704	-0.219	-0.241	1.23	-0.968 (inactive)	0.361	1.03 (inactive)	-1.04 (inactive)	0.0535 (inactive)	-0.0784 (inactive)	0.53	0.85	0.378	0.597	-0.361
CN1C(=O)C2C=CC(C(O)c3c(F)cccc3Cl)N(Nc3ccccc3)C2C1=O (stereo not given)	-0.0126	-0.105	0.464	0.978	1.03	-0.166	1.14	-0.309	1.05	0.565 (inactive)	0.438	1.01 (inactive)	0.402 (inactive)	0.433 (inactive)	0.928 (inactive)	1.53	0.0374	-0.353	-0.562	-0.206
CCOC(=O)C[C@H]1[C@H](OC(=O)c2ccccc2-c2ccccc2)[C@@H](NC(=O)c2ccc3ccccc3n2)c2cc(OCCCO)ccc2N1C(=O)c1ccc2ccccc2n1	1.22	0.374	0.281	0.74	0.474	0.202	0.481	0.659	0.0363	0.761 (inactive)	0.191	-0.688 (inactive)	-1.37 (inactive)	1.22 (inactive)	0.305 (inactive)	1.07	-0.117	-0.137	-0.184	0.389
